Hits are enriched below; roughly 2.7% of the tested compounds scored in any of these assays.
KDM5B inhibitor = KDM5B demethylase inhibition. Q9UGL1. KDM5B demethylase, FDH-coupled NADH fluorescence (FDH is formaldehyde dehydrogenase). AID 1347165. actives 2.6% (n = 220,000). Potency, µM (titrated, usually from 57.7 µM), most hits filed as inhibitors; active means well fitted inhibition curve with a large enough effect; inconclusive means small, poorly fitted or top-dose-only effect; inactive means no such curve, though single readings can be large or run the other way; further: potency means the concentration at half of the fitted maximal effect; 0% is about no effect; nearly all actives have a fitted effect of over 70% in size
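Here, H3K4me3 peptide (12.5 µM in substrate mix) is demethylated by KDM5BΔAP, 200 nM final, after 10 min compound exposure. Formaldehyde product is coupled through FDH (0.25 U/mL in mix) to NADH fluorescence; 30-min ΔRFU feeds dose-response curves.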
IP6K1 inhibitor = blocks human inositol hexakisphosphate kinase 1; Q92551; IP6K1 kinase, ADP-Glo luminescence, 2 h; hits give low values; activity change, % (series mostly up to about 58 µM); actives 0.81% (n = 140,000); AID 1645851; in the data active means activity change below about -25%; further: on the % scale 0 is the no-effect control and ±100 the full control effect
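ADP-Glo luminescence measures ADP made by human IP6K1 during a 2 h RT reaction with ATP/IP6 (mix at 1.3 mM/130 uM); top library doses 57.5 and 19.1 uM final.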
The depositor's hits bear a star; i = inactive; ? = inconclusive; · = no result given.

SMILES	KDM5B inhibitor	IP6K1 inhibitor
CCCCS(=O)(=O)N1CCCC2(C1)Nc1cccnc1NC2=NCc1ccccc1 (configuration not stated)	28µM*	3
COc1ccc(-c2nc3cnccn3c2NCCC(=O)O)cc1	28µM*	6
Cc1ccc2oc(C(=O)N(Cc3ccccc3F)C3CCS(=O)(=O)C3)c(C)c2c1 (configuration not stated)	i	-2
O=C1Nc2ccccc2CN(Cc2ccc(C(F)(F)F)cc2)C12CCNCC2	50µM*	-13
O=Cc1c(-c2ccc(F)cc2)[nH]c2ccccc12	i	·
CCN(C(=O)C(=O)c1c(C)n(C)c2ccccc12)c1ccc(OC)cc1	i	·
CCNc1ncc(C(=O)N2CCC(O)(CN3CCOCC3)C(C)(C)C2)cn1 (configuration not stated)	?	28
C[C@@H](NC(=O)c1ccc(Cl)cc1)c1c(-c2ccc(F)cc2)noc1C(=O)O	?	-23
N#Cc1ccc(CNC(=O)[C@@H]2Cc3nc[nH]c3CN2C(=O)NC2CCCCC2)cc1	i	6
CCC(=O)N1CCC(Oc2ccc(NC(=O)NCc3ccccc3)cn2)C1 (configuration not stated)	?	10
O=C(Nc1nnc(C2CC2)s1)C(Sc1ccccc1)c1ccccc1 (configuration not stated)	i	·
O=C(NCCc1ccco1)C1CCN(c2ncc(C(F)(F)F)cc2Cl)CC1	i	·
Cc1cc(SC(C)C(=O)Nc2sccc2C(N)=O)nc2ccccc12 (configuration not stated)	i	·
Cc1ccccc1-c1cc2c(ccn2C)c(C(=O)NCCc2cnc[nH]2)n1	40µM*	9
Cc1ccc(C(=O)C(NC(=O)c2ccco2)Nc2cccc(C)c2)cc1 (configuration not stated)	i	·
c1ccc(CN2CCn3c(nnc3C3CCNCC3)C2)cc1	100µM*	-9
Cc1nn(C)cc1S(=O)(=O)Nc1ccn(Cc2c(F)cccc2Cl)n1	i	·
O=C(NCc1ccc(F)cc1)c1nc(-c2ccc(F)cc2)c2cnccn12	35µM*	14
O=c1cc(-c2cnccn2)oc2c(Nc3ccccn3)nccc12	40µM*	-10
COc1ccc(-c2cc(-c3ccc4c(c3)CNC4=O)cn3cncc23)cc1	22µM*	-17
Cc1cc(C(=O)N2CCN(CC(=O)NC3CC3)CC2)c2ccccc2n1	i	·
NC(=O)Nc1ccc(Cl)c(NS(=O)(=O)c2ccccc2Br)c1	i	·
O=C(c1ccc2c(c1)OCO2)N1C[C@@H]2C[C@H](C1)c1ccc(-c3cccc(C(F)(F)F)c3)c(=O)n1C2	28µM*	3
O=C(c1ccc2c(c1)OCO2)N1CCCC2(C1)Nc1cccnc1NC2=NC1CCCC1 (configuration not stated)	?	14
CC(C)OC(=O)COc1ccc2c(=O)c(-c3ccc(Cl)cc3)coc2c1	i	·
SMILES	KDM5B inhibitor	IP6K1 inhibitor
O=c1n(-c2ccc(C(F)(F)F)cc2)nc2n1CCN(Cc1ccc(C(F)(F)F)cc1)C2	?	-1
COc1cccc(-c2c(NC(=O)c3cccc([N+](=O)[O-])c3)oc3ccc(Cl)cc3c2=O)c1	i	·
CN(C)C[C@@H]1CN(c2ncccn2)C[C@H]1NC(=O)CCn1cccn1	28µM*	6
Cc1cccc(CN2CCN(C(=O)c3cnc4ccccn4c3=O)CC2=O)c1	32µM*	-4
COc1ccc(C(=O)N2CCC(C(=O)N3CCC(N4CCOC4=O)CC3)CC2)cc1	·	-7
COc1ccc(-c2ccnc3nc(-c4ccccc4OC)nn23)c(F)c1	?	-3
Cc1ccccc1C(=O)N1CCC[C@H]1c1nc(-c2ccc(F)cc2)no1	i	4
COCCNC(=O)c1nc(-c2cccnc2)c2ccccn12	i	18
Nc1nc(C2CC(NC(=O)c3csc4c3CCCC4)C2)cc(=O)[nH]1 (configuration not stated)	i	33
O=C(NCCCc1ccccc1)c1nc2sccn2c1-c1ccccc1	·	6
Cc1ccc(-c2cc3c(=O)n(CCNC(=O)c4cccc(Cl)c4)ccn3n2)c(C)c1	28µM*	0
CCOc1cccc(C(=O)Nc2cccc3ccc(C)nc23)c1	i	·
Cc1ccc(-c2ccc3nnc(CNC(=O)c4ccccc4F)n3n2)cc1C	28µM*	-7
CN1C(=S)SC(C)(C)C1N(O)C=C1C=CC(=O)C=C1 (configuration not stated)	i	·
O=C(C1CCCN(Cc2cccc(-c3ccsc3)c2)C1)N1CCN(Cc2ccccc2)CC1 (configuration not stated)	·	-15
